HCV inhibitor – blocks hepatitis C virus; AID 651820; 3.4% of 340,000 active; Huh7.5.1 HCVcc-Cre infection, luciferase reporter, 44 h; Potency, µM (series often up to 41.8 µM), without a hit: at the highest dose activity change, negative = inhibition, hits mostly inhibitors; further: potency means the concentration at half of the fitted maximal effect
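Infectious HCVcc-Cre (~0.5 moi) was added to cells just after compound, with cells seeded 4 h earlier at 1,000 per well. Luciferase activity after 44 h culture reported infection; substrate was incubated 15 min at room temperature before reading.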
Lassa entry inh – inhibitors of Lassa virus binding or cell entry | 1.2% of 300,000 active | Lassa virus pseudotype entry inhibition, cell reporter | AID 540256 | Potency, µM (doses to about 37.9 µM), for inactives: at the highest dose activity change, negative = inhibition, most hits filed as inhibitors; calls by dose curve; tested in HEK293 cells; further: potency means the concentration at half of the fitted maximal effect; nearly all actives have a fitted effect of over 50% in size
Pf growth 96h – inhibits malaria parasite growth, 96 h; P. falciparum luciferase reporter growth, 96 h; 6.9% of 320,000 active; Potency, µM (doses to about 28.7 µM), inactives show at the top dose activity change, negative = inhibition, usual class: inhibitors; AID 504834; further: potency means the concentration at half of the fitted maximal effect
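Two parasite generations (96 h, 37 C, 5% CO2) of compound exposure in infected erythrocytes (0.05% parasitemia, 2% hematocrit). Luciferase-reporter P. falciparum; decreased luminescence indicates inhibited growth, aimed at apicoplast-acting delayed death.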
HCMV inh – inhibitors of human cytomegalovirus | HFF cells, HCMV-luciferase reporter, 72 h; active compounds read low | activity change, negative = inhibition, % at 57.5 µM | 4.5% of 410,000 active | AID 1259415; in the data active means activity change below about -60%; inconclusive means no clear call, values can overlap the other calls; inactive means above about -39%
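Two-dose cell screen: HFF monolayers treated with compounds and infected with luciferase-expressing HCMV at 1 PFU/cell, 72 h at 37C, then lysed for luciferase measurement.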
Pf growth 48h – P. falciparum growth inhibition at 48 hours (one generation); P. falciparum luciferase growth in erythrocytes, 48 h; 5.9% of 310,000 active; Potency, µM (highest dose often 28.7 µM), without a hit: at the top dose activity change, negative = inhibition, actives largely listed as inhibitors; further: potency means the concentration at half of the fitted maximal effect
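Growth was read as firefly luciferase luminescence after a 48 h, 37 C, 5% CO2 exposure of compounds to reporter-bearing P. falciparum cultures (0.1% parasitemia, 2% hematocrit final) in Albumax-supplemented RPMI 1640.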
MARV entry inh – Marburg virus entry inhibition; Marburg virus pseudotyped entry inhibition, cell reporter; Potency, µM (top dose mostly 37.8 µM), for inactives: top-dose activity change, negative = inhibition, hits mostly inhibitors; 1.8% of 300,000 active; AID 540276; calls by dose curve; tested in HEK293 cells; further: potency means the concentration at half of the fitted maximal effect
Active calls of the source: *; u = inconclusive; x = no result given; ! = a repeat was not active; [ ] = dose if it differs, or a comment. Rows were chosen to be rich in hits. Some 14% of all compounds tested hit in one or more screens of this group. Unless noted, the call rests on the fitted dose curve; in most records, active means well fitted inhibition curve with a large enough effect; inconclusive means small, poorly fitted or top-dose-only effect, or another doubt; inactive means no such curve, though single readings can be large or run the other way. On the % scale 0 is the no-effect control and ±100 the full control effect.

SMILES | HCV inhibitor | Lassa entry inh | Pf growth 96h | HCMV inh | Pf growth 48h | MARV entry inh
CC1(C)CCC[C@]2(C)[C@H]3Cc4cc(O)ccc4O[C@]3(C)CC[C@@H]12 | u | x | x | -88* | x | x
Cc1ccc(NC(=S)NCCc2ccccc2)nc1 | u | 0%[46.1 µM] | -11% | -115* | 21% | -3%[46.1 µM]
Cc1cc(OCC(=O)NC2CC(C)(C)NC(C)(C)C2)c(C)cc1Br | 10µM* | -11% | 0% | -39 | u | u
N[C@@H](Cc1ccc(N(CCCl)CCCl)cc1)C(=O)O | u | x | 9.5µM*! | -27 | u | 5.8µM*
Cc1cc(C)c(NC(=O)c2cc(S(=O)(=O)N3CCN(c4ccccc4F)CC3)ccc2F)c(C)c1 | x | 3%[46.1 µM] | x | 0 | x | x
O=c1c2ccccc2n(Cc2ccc(F)cc2)c(=O)n1C1CCCC1 | -25% | u | 13µM* | 21 | u | u
C/C(=N\NC(=O)c1ccc(CSc2nncn2C)cc1)c1ccc(Cl)cc1 | u | u | u | u | -6% | u
c1ccc(C2CNCCc3ccccc32)cc1 (configuration not stated) | 0% | x | 1.7µM* | -14 | -2%[0.00184 µM] | x
CC(C)C(=O)N=c1sc2cc(F)cc(F)c2n1C | 7% | x | 13% | u | x | x
CCC(=O)N/C(=N/c1nc(C)cc(C)n1)Nc1ccccc1 | -20% | -4% | 11% | u | 11% | -6%
Cc1noc(C)c1NC(=O)N(C)C[C@@H]1OCc2cnnn2CCCC(=O)N([C@H](C)CO)C[C@@H]1C | x | x | x | 30 | x | x
CCS(=O)(=O)c1nc(S(=O)(=O)c2ccc(Cl)cc2)c(N2CCC3(CC2)OCCO3)s1 | -1% | x | 0% | -30 | -15% | x
COc1ccc(CNc2ncc(-c3ccc(F)cc3)n2C)c2ccccc12 | 1% | -26%[46.1 µM] | 10µM* | -84* | u | u
O=S(=O)(c1ccc(Cl)cc1)N1CCC(N2CCOCC2)CC1 | -17% | u | u | -6 | -4% | 20%
CC(C)(C)c1cc(C=C(C#N)C#N)cc(C(C)(C)C)c1O | u | 0.41µM* | 1.5µM* | -100* | 2.6µM* | 2.1µM*
C=CCn1c(O)c(N=NC(=O)CNC(=O)Cc2ccccc2)c2ccccc21 | u | -21%[46.1 µM] | 85% | u | 5% | 1%[46.1 µM]
CCOC(=O)C1=C(C)OC(N)=C(C#N)[C@H]1c1cc2ccccc2nc1N1CCCCC1 | x | x | x | x | x | 1%
Cc1c(NS(=O)(=O)c2cc(C(=O)NCCN(C)C)ccc2Cl)c(=O)n(-c2ccccc2)n1C | 17% | 30%[46.1 µM] | 1% | -23 | x | 17%[46.1 µM]
CCCS(=O)(=O)c1nc(S(=O)(=O)c2ccc(C)cc2)c(N2CCN(C)CC2)s1 | 5% | x | 72% | u | -20% | x
COc1cccc(C(=O)Nc2ccc(-c3nnc(-c4ccco4)o3)cc2)c1 | -19% | u | u | -39 | 4.7µM* | 7%
O=C(CCC(=O)N1CCOc2ccc(Cl)cc21)NCCCN1CCN(Cc2ccccc2)CC1 | -19% | x | 59% | -39 | u | x
Cc1ccc(CN2COc3ccc4c(C)cc(=O)oc4c3C2)cc1 | x | 18%[46.1 µM] | x | -18 | x | x
O=C1C2C3C=CC(CC3)C2C(=O)N1c1ccccc1F (configuration not stated) | -4% | -4%[46.1 µM] | 8% | -63* | -6% | 2%[46.1 µM]
CC1CC(C)CN(CCCNC(=O)CCC(=O)N2CCOc3ccccc32)C1 (configuration not stated) | 2% | x | u | -65* | 12% | x
CCN(C(=O)CSc1nc2ccccc2n1Cc1ccc(C(=O)OC)cc1)c1ccccc1 | x | u | x | -2 | x | x
SMILES | HCV inhibitor | Lassa entry inh | Pf growth 96h | HCMV inh | Pf growth 48h | MARV entry inh
CCc1ccccc1NC(=S)NC1CC2CCC(C1)N2Cc1ccc(F)cc1 (configuration not stated) | -14% | x | -8% | -28 | 7.4µM* | x
Cc1ccc2[nH]c(=O)c3cc(C(=O)N4CCN(c5ccccc5)CC4)sc3c2c1 | x | -26%[46.1 µM] | x | 18 | x | u
COc1cccc(CC(O)CC2c3c(cc4c(c3OC)OCO4)CCN2C)c1 (configuration not stated) | u | x | x | 6 | x | x
CCC(C)n1c(=N)c(S(=O)(=O)c2ccc(C)cc2)cc2c(=O)n3cc(C)ccc3nc21 (configuration not stated) | x | 13%[46.1 µM] | x | 3 | x | 1%[46.1 µM]
COc1ccc(CC(=O)Nc2ccc(-c3cn4cccc(C)c4n3)cc2)cc1OC | 10µM* | -25% | x | -17 | -22% | u
CC(C)N(CC#CC(O)(c1ccccc1)c1ccccc1)CCO | 8% | 16% | 2.3µM* | 43 | -11% | -4%
Cc1cc(Cl)ccc1NC(=S)NCc1ccccc1 | u | -30% | 2% | -29 | -7% | -23%
CCn1c(SCC(=O)c2[nH]c(C)c(C(C)=O)c2C)nnc1-c1cccs1 | u | 4% | -7% | -93* | 27% | -9%
COc1ccc(Br)cc1CNC(=O)c1cnc2sc(N3CCCC3)nn2c1=O | x | 0%[46.1 µM] | x | -28 | x | x
COc1cc(CNCCN2CCOCC2)ccc1OCc1ccccc1Cl | u | u | 12µM* | -14 | u | u
CCOC(=O)c1sc2nc(N3CCOCC3)c3c(c2c1N)CCC3 | u | -20% | u | -34 | u | -9%
CCCN(CCC)CCCNC(=S)Nc1ccc2nc(N3CCN(CC)CC3)cc(C)c2c1 | u | x | -27% | -26 | 4.1µM* | x
Cc1cccc(C(=O)Nc2cccc(OCc3cc(=O)n4ccccc4n3)c2)c1 | x | 3%[46.1 µM] | x | -40 | x | x
Cc1onc(-c2ccccc2Cl)c1C(=O)NC(=S)Nc1ccc(C(C)C)cc1 | u | x | 13µM* | 2 | 5.2µM* | x
O=C(Nc1nc2ccccc2s1)C1CCN(S(=O)(=O)c2cc([N+](=O)[O-])ccc2Cl)CC1 | u | x | u | 0 | u | x
CC(=O)c1ccccc1NC(=O)COC(=O)c1cc(C)oc1C | -13% | x | -8% | 14 | -1% | x
